Measured values from PubChem BioAssay (NCI).
About 83,000 compounds went through this panel and 20% of them were active in at least one assay; those are over-represented in the sample as a whole.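 96-well plates, one dose, 48 hours. Percent growth reported; active if below 10.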 Activity calls are given as the source filed them.

Test system: A549/ATCC NSCLC
Assay: NCI-60 one-dose screen, 48 h (100 = growth as untreated, 0 = no growth, -100 = all killed)
Details: 10 µM unless noted

SMILES | growth
COc1ccc(C2Nc3ncnc(N)c3N=C3c4ccccc4C(=O)C32)cc1 (centres undefined) | 96.3% (inactive)
Nc1nc(N)c2c(n1)NC1(C=C(O)c3ccccc31)C1=C(N2)c2ccccc2C1=O (centres undefined) | 110% (inactive)
CCOC(=O)c1cnc2ccc(Cl)cc2c1NCCCN(C)C | 4.15% (active)
CCCCCCc1cc2cc(-c3nc4ccccc4[nH]3)c(=Nc3ccccc3C)oc2cc1O | 49.9% (inactive)
OC(c1ccccc1)c1nnc(SCc2ccccc2)n1Cc1ccccc1 (centres undefined) | 94.1% (inactive)
CC(=O)O[C@@H]1/C=C/C(=O)N[C@@H](C)CCC/C=C/[C@@H]2CCC[C@H]21 | 108% (inactive)
COc1ccc(C2Nc3nc(OC)n(C)c(=O)c3N=C3c4ccccc4C(=O)C32)cc1 (centres undefined) | 106% (inactive)
CN1CCN(c2nc(Nc3ccc(O)cc3)nc3ccccc23)CC1 | 42.5% (inactive)
COc1ccc(/C=C2\SC(=Nc3ccccc3)NC2=O)cc1 | -74.8% (active)
CCOC(=O)c1cc2c(n1Cc1cc(OC)c(OC)c(OC)c1)-c1oncc1CCC2 | 26.7% (inactive)
Cn1c2c(c(=O)[nH]c1=O)NC1=C(C(=O)c3ccccc31)C1(C=C(O)c3ccccc31)N2 (centres undefined) | 102% (inactive)
FC(F)(F)c1cccc(Nc2nc(-c3ccccc3)nc3ncccc23)c1 | 82.3% (inactive)
O=C(Nc1ccc(Cl)cc1)c1cc2ccccc2cc1OP(=O)(O)O | 16.4% (inactive)
COC(=O)/C(=C\c1c(-c2ccccc2)[nH]c2ccccc12)S(C)(=O)=O | 38.6% (inactive)
Nc1ccc(C2c3ccccc3Oc3ccccc32)cc1 | 97.7% (inactive)
N#CC(C#N)=Cc1c(-c2ccccc2)[nH]c2ccccc12 | 37.1% (inactive)
CCCCc1ccc(NS(=O)(=O)c2cc3c4c(c2)CCN4C(=O)CC3)cc1 | 10.6% (inactive)
O=C(CSc1ncccc1C(=O)O)Nc1ccc(Oc2ccccc2)cc1 | 98% (inactive)
N#C/C(=C\c1c(-c2ccccc2)[nH]c2ccccc12)C(=O)c1ccccc1 | 50.2% (inactive)
O=C1/C=C/[C@@H](O)[C@@H]2C[C@@H](O)C[C@H]2/C=C/CCCCO1 | 23.1% (inactive)
CCCC(c1nnnn1C1CCCCC1)N1CCN(C(=O)c2ccco2)CC1 (centres undefined) | 55.2% (inactive)
Nc1nc(Nc2cccc(F)c2)nc2ccccc12 | 46.3% (inactive)
CC(C)(C)c1ccc(C2CC(=O)C3=C(C2)Nc2ccccc2N(C(=O)c2ccccc2Cl)C3c2ccc(F)cc2)cc1 (centres undefined) | -3.2% (active)
O=CCCCC(O)C=O (centres undefined) | 105% (inactive)
CN(O)c1nc(N(C)O)nc(N2CCOCC2)n1 | 33% (inactive)

Test system: 786-0 renal
Assay: as above
Details: 10 µM unless noted

SMILES | growth
COc1ccc(OC)c(N(CCN2C(=O)c3ccccc3C2=O)C(=O)CCl)c1 | 38.6% (inactive)
O=C(NC1CCN(Cc2ccccc2)CC1)c1cc(C(=O)NC2CCN(Cc3ccccc3)CC2)cc(C(=O)NC2CCN(Cc3ccccc3)CC2)c1 | 100% (inactive)
CCOC(=O)c1c(Cl)c2c(n1Cc1ccccc1)-c1oncc1CCC2 | 83.1% (inactive)
O=C(/C=C/c1ccccn1)c1ccc(OCc2nnc(-c3ccc(Cl)cc3)o2)cc1 | -49.9% (active)
CSc1nc2c(c(=O)n1C)N=C1c3ccccc3C(=O)C1C(c1ccccc1)N2 (centres undefined) | 91.9% (inactive)
CC/C=C\C[C@H](O)C/C=C1/C(=O)C=C[C@@H]1C/C=C\CCCC(=O)OCCS(=O)(=O)c1ccccc1 | 60% (inactive)
Cc1cc(Nc2ccc(OCc3ccccc3)cc2)nc2cc(O)ccc12 | 72.2% (inactive)
CSc1nc2c(c(=O)[nH]1)N=C1c3ccccc3C(=O)C1C(c1ccc(F)cc1)N2 (centres undefined) | 71.5% (inactive)
CCOc1ccccc1CN1CCc2nc3cc(C(C)(C)C)[nH]n3c(=O)c2C1 | 90.8% (inactive)
O=C(NC(=S)Nc1cccc(NC(=S)NC(=O)c2ccccc2)c1)c1ccccc1 | 76.5% (inactive)
CCOC(=O)c1c2c(n3cccc(Cl)c13)C(=O)c1ncccc1C2=O | 73.9% (inactive)
O=C(NN1C(=O)CSC1c1ccc(Cl)cc1)c1[nH]c2ccc(F)cc2c1-c1ccccc1 (centres undefined) | 65.8% (inactive)
COc1ccc(-n2c(C(O)c3ccccc3)nn(CN3CCOCC3)c2=S)cc1 (centres undefined) | 106% (inactive)
CCCC(=O)CC(C)=O.CCCC(=O)CC(C)=O.[Cu] | 104% (inactive)
COc1ccc(C2Nc3ncnc(N)c3N=C3c4ccccc4C(=O)C32)cc1 (centres undefined) | 93.5% (inactive)
Nc1nc(N)c2c(n1)NC1(C=C(O)c3ccccc31)C1=C(N2)c2ccccc2C1=O (centres undefined) | 104% (inactive)
CCOC(=O)c1cnc2ccc(Cl)cc2c1NCCCN(C)C | 8.14% (active)
CCCCCCc1cc2cc(-c3nc4ccccc4[nH]3)c(=Nc3ccccc3C)oc2cc1O | 46.8% (inactive)
OC(c1ccccc1)c1nnc(SCc2ccccc2)n1Cc1ccccc1 (centres undefined) | 95.4% (inactive)
CC(=O)O[C@@H]1/C=C/C(=O)N[C@@H](C)CCC/C=C/[C@@H]2CCC[C@H]21 | 101% (inactive)

SMILES | growth
COc1ccc(C2Nc3nc(OC)n(C)c(=O)c3N=C3c4ccccc4C(=O)C32)cc1 (centres undefined) | 98.1% (inactive)
CN1CCN(c2nc(Nc3ccc(O)cc3)nc3ccccc23)CC1 | 64.2% (inactive)
COc1ccc(/C=C2\SC(=Nc3ccccc3)NC2=O)cc1 | -92.8% (active)
CCOC(=O)c1cc2c(n1Cc1cc(OC)c(OC)c(OC)c1)-c1oncc1CCC2 | 39.5% (inactive)
Cn1c2c(c(=O)[nH]c1=O)NC1=C(C(=O)c3ccccc31)C1(C=C(O)c3ccccc31)N2 (centres undefined) | 97.7% (inactive)
FC(F)(F)c1cccc(Nc2nc(-c3ccccc3)nc3ncccc23)c1 | 68% (inactive)
O=C(Nc1ccc(Cl)cc1)c1cc2ccccc2cc1OP(=O)(O)O | 20.6% (inactive)
COC(=O)/C(=C\c1c(-c2ccccc2)[nH]c2ccccc12)S(C)(=O)=O | 38.1% (inactive)
Nc1ccc(C2c3ccccc3Oc3ccccc32)cc1 | 105% (inactive)
N#CC(C#N)=Cc1c(-c2ccccc2)[nH]c2ccccc12 | 40% (inactive)
CCCCc1ccc(NS(=O)(=O)c2cc3c4c(c2)CCN4C(=O)CC3)cc1 | -1.95% (active)
O=C(CSc1ncccc1C(=O)O)Nc1ccc(Oc2ccccc2)cc1 | 99.8% (inactive)
N#C/C(=C\c1c(-c2ccccc2)[nH]c2ccccc12)C(=O)c1ccccc1 | 50.1% (inactive)
O=C1/C=C/[C@@H](O)[C@@H]2C[C@@H](O)C[C@H]2/C=C/CCCCO1 | 3.17% (active)
CCCC(c1nnnn1C1CCCCC1)N1CCN(C(=O)c2ccco2)CC1 (centres undefined) | 74.9% (inactive)
Nc1nc(Nc2cccc(F)c2)nc2ccccc12 | 46.5% (inactive)
CC(C)(C)c1ccc(C2CC(=O)C3=C(C2)Nc2ccccc2N(C(=O)c2ccccc2Cl)C3c2ccc(F)cc2)cc1 (centres undefined) | 51.8% (inactive)
O=CCCCC(O)C=O (centres undefined) | 97.5% (inactive)
CN(O)c1nc(N(C)O)nc(N2CCOCC2)n1 | 21% (inactive)
